Source: PubChem BioAssay (NCATS)
Several values for one entry are separate records, joined by “and”; a condition that tells them apart may be missing. Identical values can stand only once. Inconclusive results are not listed. Activity calls are given as the source filed them. The call rests on the fitted dose curve; in most records, active means well fitted inhibition curve with a large enough effect; inconclusive means small, poorly fitted or top-dose-only effect; inactive means flat fitted curve, though single readings scatter.

Experiments:
SC27B = assay: qHTS profiling for inhibitors of Plasmodium falciparum proliferation (AID 504749);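 further: 0% = DMSO vehicle and full inhibition = artemisinin control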; conditions: P. falciparum in erythrocytes, SYBR Green DNA, 72 h; series mostly up to 28.7 µM
Summary of the method: (§1)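 SYBR Green fluorescence of parasite DNA, read after lysis and overnight dark incubation, measured growth over 72 h in erythrocyte culture at 0.3% parasitemia and 2.5% hematocrit. Data normalised to DMSO and 0.29 uM artemisinin, with plate-drift correction.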

TAB109 = assay: as above; conditions: P. falciparum in erythrocytes, SYBR Green DNA, 72 h; series mostly up to 28.7 µM
Summary of the method: as §1

TAB113 = assay: as above; conditions: P. falciparum in erythrocytes, SYBR Green DNA, 72 h; series mostly up to 28.7 µM
Summary of the method: as §1

TAB165 = assay: as above; conditions: P. falciparum in erythrocytes, SYBR Green DNA, 72 h; series mostly up to 28.7 µM
Summary of the method: as §1

W2 = assay: as above; conditions: P. falciparum in erythrocytes, SYBR Green DNA, 72 h; series mostly up to 28.7 µM
Summary of the method: as §1

CRL-7250 [1] = assay: Cytotoxic Profiling of Annotated Libraries Using Quantitative High-Throughput Screening (AID 1296008); conditions: Five cell lines viability, CellTiter-Glo ATP luminescence, 48-72 h; max response: hits give low values; on max response: on the % scale 0 is the no-effect control and ±100 the full control effect
Summary of the method: (§2)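 Cytotoxicity was measured as CellTiter-Glo ATP luminescence, read after 10 min at room temperature. Compound treatment of the cells lasted 48 or 72 hr at 37 degrees Celsius in a qHTS format.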

HEK293 = assay: as above; conditions: Five cell lines viability, CellTiter-Glo ATP luminescence, 48-72 h; max response: hits give low values
Summary of the method: as §2

HaCat [2] = assay: as above; conditions: Five cell lines viability, CellTiter-Glo ATP luminescence, 48-72 h; max response: hits give low values
Summary of the method: as §2

KB-3-1 = assay: as above; conditions: Five cell lines viability, CellTiter-Glo ATP luminescence, 48-72 h; max response: hits give low values
Summary of the method: as §2

NIH3T3 [3] = assay: as above; conditions: Five cell lines viability, CellTiter-Glo ATP luminescence, 48-72 h; max response: hits give low values
Summary of the method: as §2

MCC-13 = assay: qHTS assay to identify novel small-molecules to repurpose for Merkel cell carcinoma treatment (AID 1296009); conditions: MCC and control cell lines, CellTiter-Glo viability, 72 h; series mostly up to 46 µM
Summary of the method: (§3)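 Cell viability, measured as CellTiter-Glo luminescence, was normalized between DMSO and no-cell wells. The cells had been exposed to 8- or 11-point compound dilutions for 72 hr at 37 degree celsius.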

MCC-26 = assay: as above; conditions: MCC and control cell lines, CellTiter-Glo viability, 72 h; series mostly up to 46 µM
Summary of the method: as §3

MKL-1 = assay: as above; conditions: MCC and control cell lines, CellTiter-Glo viability, 72 h; series mostly up to 46 µM
Summary of the method: as §3

MKL-2 = assay: as above; conditions: MCC and control cell lines, CellTiter-Glo viability, 72 h; series mostly up to 46 µM
Summary of the method: as §3

NIH3T3 [4] = assay: as above; conditions: MCC and control cell lines, CellTiter-Glo viability, 72 h; at 44.8 µM (top of the series) unless noted
Summary of the method: as §3

UISO = assay: as above; conditions: MCC and control cell lines, CellTiter-Glo viability, 72 h; series mostly up to 46 µM
Summary of the method: as §3

WaGa = assay: as above; conditions: MCC and control cell lines, CellTiter-Glo viability, 72 h; series mostly up to 46 µM
Summary of the method: as §3

HACAT [5] = assay: as above; conditions: MCC and control cell lines, CellTiter-Glo viability, 72 h; at 44.8 µM (top of the series) unless noted
Summary of the method: as §3

HEK293T = assay: as above; conditions: MCC and control cell lines, CellTiter-Glo viability, 72 h; at 44.8 µM (top of the series)
Summary of the method: as §3

CRL-7250 [6] = assay: as above; conditions: MCC and control cell lines, CellTiter-Glo viability, 72 h; at 44.8 µM (top of the series) unless noted
Summary of the method: as §3
Further: nearly all actives have a fitted effect of over 60% in size.

COP(=S)(OC)Oc1ccc(Sc2ccc(OP(=S)(OC)OC)cc2)cc1
inactive: Potency (SC27B) | Potency (TAB109) | Potency (TAB113) | Potency (TAB165) | Potency (W2) | max response (CRL-7250 [1]) -0.305% | max response (HEK293) 3.86% | max response (HaCat [2]) -8.51% | max response (KB-3-1) 1.06% | outcome (NIH3T3 [3]) | Potency (MCC-13) | Potency (MCC-26) | Potency (MKL-1) | Potency (MKL-2) | outcome (NIH3T3 [4]) | Potency (UISO) | Potency (WaGa)

ClC1=C(Cl)C2(Cl)C(CBr)CC1(Cl)C2(Cl)Cl (stereo unspecified)
inactive: Potency (SC27B) | Potency (TAB109) | Potency (TAB113) | Potency (TAB165) | max response (CRL-7250 [1]) -0.0053% | outcome (HEK293) | outcome (HaCat [2]) | max response (KB-3-1) -4.74% | max response (NIH3T3 [3]) -4.41% | outcome (HACAT [5]) | outcome (HEK293T) | Potency (MCC-13) | Potency (MCC-26) | Potency (MKL-1) | Potency (MKL-2) | Potency (UISO) | Potency (WaGa)

COc1ccc(CN2CCNCC2)c(OC)c1OC
inactive: Potency (SC27B) | Potency (TAB109) | Potency (TAB113) | Potency (TAB165) | max response (CRL-7250 [1]) 0.0195% | max response (HEK293) -9.25% | outcome (HaCat [2]) | max response (KB-3-1) 5.8% | max response (NIH3T3 [3]) 1.76% | outcome (HACAT [5]) | Potency (MCC-13) | Potency (MCC-26) | Potency (MKL-1) | Potency (MKL-2) | Potency (UISO) | Potency (WaGa)

COc1cc(N)c(Cl)cc1C(=O)NC1CN2CCC1CC2 (stereo unspecified)
inactive: max response (CRL-7250 [1]) -0.63% | max response (HEK293) -0.75% | max response (HaCat [2]) -3.99% | max response (KB-3-1) 8.72% | outcome (NIH3T3 [3]) | Potency (MCC-13) | Potency (MCC-26) | Potency (MKL-1) | Potency (MKL-2) | outcome (NIH3T3 [4]) | Potency (UISO) | Potency (WaGa)

CCCOC(=O)Cc1ccc(OCC(=O)N(CC)CC)c(OC)c1
inactive: max response (CRL-7250 [1]) -7.4% | max response (HEK293) -10.1% | max response (HaCat [2]) -1.71% | max response (KB-3-1) -8.87% | max response (NIH3T3 [3]) -20.5% | Potency (MCC-13) | Potency (MCC-26) | Potency (MKL-1) | Potency (MKL-2) | Potency (UISO) | Potency (WaGa)

C[C@H]1CNCCc2ccc(Cl)cc21
inactive: outcome (CRL-7250 [1]) | outcome (HEK293) | max response (HaCat [2]) 2.82% | max response (KB-3-1) -14.3% | outcome (NIH3T3 [3]) | outcome (CRL-7250 [6]) | outcome (HEK293T) | Potency (MCC-13) | Potency (MCC-26) | Potency (MKL-1) | Potency (MKL-2) | outcome (NIH3T3 [4]) | Potency (UISO) | Potency (WaGa)

C[C@]12CC[C@H]3[C@@H](CC=C4C[C@@H](O)CC[C@@]43C)[C@@H]1CC[C@@H]2O
inactive: Potency (SC27B) | Potency (TAB109) | Potency (TAB113) | Potency (TAB165) | Potency (W2) | max response (CRL-7250 [1]) -19.9% | max response (HEK293) -6.75% | outcome (HaCat [2]) | max response (KB-3-1) -11.4% | max response (NIH3T3 [3]) 4.53% | outcome (HACAT [5]) | Potency (MCC-13) | Potency (MCC-26) | Potency (MKL-1) | Potency (MKL-2) | Potency (UISO) | Potency (WaGa)

COC(=O)C1=CCCN(C)C1
inactive: Potency (SC27B) | Potency (TAB109) | Potency (TAB113) | Potency (TAB165) | Potency (W2) | max response (CRL-7250 [1]) -3.77% | outcome (CRL-7250 [1]) | max response (HEK293) 2.76% and 4.85% | max response (HaCat [2]) -4.46% | outcome (HaCat [2]) | max response (KB-3-1) 6.89% and 12.1% | outcome (NIH3T3 [3]) | outcome (CRL-7250 [6]) | outcome (HACAT [5]) | Potency (MCC-13) | Potency (MCC-26) | Potency (MKL-1) | Potency (MKL-2) | outcome (NIH3T3 [4]) | Potency (UISO) | Potency (WaGa)

CCN(CC)C(C)C(=O)c1ccccc1 (stereo unspecified)
inactive: Potency (SC27B) | Potency (TAB109) | Potency (TAB165) | Potency (W2) | max response (CRL-7250 [1]) -0.537% | max response (HEK293) -27.4% | outcome (HaCat [2]) | max response (KB-3-1) -1.49% | max response (NIH3T3 [3]) -1.81% | outcome (HACAT [5]) | Potency (MCC-13) | Potency (MCC-26) | Potency (MKL-1) | Potency (MKL-2) | Potency (UISO) | Potency (WaGa)

CN(C)CCc1c[nH]c2cccc(O)c12
inactive: outcome (CRL-7250 [1]) | max response (HEK293) -13.6% | outcome (HaCat [2]) | max response (KB-3-1) -8.17% | max response (NIH3T3 [3]) 2.31% | outcome (CRL-7250 [6]) inactive [at 92 µM] | outcome (HACAT [5]) inactive [at 92 µM] | Potency (MCC-13) | Potency (MCC-26) | Potency (MKL-1) | Potency (MKL-2)

CCOC(=O)NC(O)C(Cl)(Cl)Cl (stereo unspecified)
inactive: Potency (SC27B) | Potency (TAB109) | Potency (TAB113) | Potency (TAB165) | Potency (W2) | max response (CRL-7250 [1]) 0.547% | max response (HEK293) -1.01% | outcome (HaCat [2]) | max response (KB-3-1) 11.7% | max response (NIH3T3 [3]) 0.136% | outcome (HACAT [5]) | Potency (MCC-13) | Potency (MCC-26) | Potency (MKL-1) | Potency (MKL-2) | Potency (UISO) | Potency (WaGa)

CCC(=O)OC1(c2ccccc2)CCN(C)CC1
inactive: max response (CRL-7250 [1]) -2.3% | max response (HEK293) -12.2% | max response (HaCat [2]) -5.78% | max response (KB-3-1) 2.4% | max response (NIH3T3 [3]) -0.056% | Potency (MCC-13) | Potency (MCC-26) | Potency (MKL-1) | Potency (MKL-2) | Potency (UISO) | Potency (WaGa)

CCC1(c2ccccc2)CCC(=O)NC1=O (stereo unspecified)
inactive: Potency (SC27B) | Potency (TAB109) | Potency (TAB113) | Potency (TAB165) | outcome (CRL-7250 [1]) | max response (HEK293) -5.95% | max response (HaCat [2]) -1.76% | max response (KB-3-1) -6.95% | max response (NIH3T3 [3]) 4.7% | outcome (CRL-7250 [6]) | Potency (MCC-13) | Potency (MCC-26) | Potency (MKL-1) | Potency (MKL-2) | Potency (UISO) | Potency (WaGa)
